About 14,000 (4.5%) of roughly 310,000 compounds showed an effect of 50% or more. The effect is printed as a negative number. Many of the other results were omitted from the sample, so strong results are more common in it than they were.
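Also: peak tail current of the secondary pulse compared with the same well before compound.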

Sequence of human ether-à-go-go-related gene (hERG) potassium channel (Q12809 whole entry, looked up): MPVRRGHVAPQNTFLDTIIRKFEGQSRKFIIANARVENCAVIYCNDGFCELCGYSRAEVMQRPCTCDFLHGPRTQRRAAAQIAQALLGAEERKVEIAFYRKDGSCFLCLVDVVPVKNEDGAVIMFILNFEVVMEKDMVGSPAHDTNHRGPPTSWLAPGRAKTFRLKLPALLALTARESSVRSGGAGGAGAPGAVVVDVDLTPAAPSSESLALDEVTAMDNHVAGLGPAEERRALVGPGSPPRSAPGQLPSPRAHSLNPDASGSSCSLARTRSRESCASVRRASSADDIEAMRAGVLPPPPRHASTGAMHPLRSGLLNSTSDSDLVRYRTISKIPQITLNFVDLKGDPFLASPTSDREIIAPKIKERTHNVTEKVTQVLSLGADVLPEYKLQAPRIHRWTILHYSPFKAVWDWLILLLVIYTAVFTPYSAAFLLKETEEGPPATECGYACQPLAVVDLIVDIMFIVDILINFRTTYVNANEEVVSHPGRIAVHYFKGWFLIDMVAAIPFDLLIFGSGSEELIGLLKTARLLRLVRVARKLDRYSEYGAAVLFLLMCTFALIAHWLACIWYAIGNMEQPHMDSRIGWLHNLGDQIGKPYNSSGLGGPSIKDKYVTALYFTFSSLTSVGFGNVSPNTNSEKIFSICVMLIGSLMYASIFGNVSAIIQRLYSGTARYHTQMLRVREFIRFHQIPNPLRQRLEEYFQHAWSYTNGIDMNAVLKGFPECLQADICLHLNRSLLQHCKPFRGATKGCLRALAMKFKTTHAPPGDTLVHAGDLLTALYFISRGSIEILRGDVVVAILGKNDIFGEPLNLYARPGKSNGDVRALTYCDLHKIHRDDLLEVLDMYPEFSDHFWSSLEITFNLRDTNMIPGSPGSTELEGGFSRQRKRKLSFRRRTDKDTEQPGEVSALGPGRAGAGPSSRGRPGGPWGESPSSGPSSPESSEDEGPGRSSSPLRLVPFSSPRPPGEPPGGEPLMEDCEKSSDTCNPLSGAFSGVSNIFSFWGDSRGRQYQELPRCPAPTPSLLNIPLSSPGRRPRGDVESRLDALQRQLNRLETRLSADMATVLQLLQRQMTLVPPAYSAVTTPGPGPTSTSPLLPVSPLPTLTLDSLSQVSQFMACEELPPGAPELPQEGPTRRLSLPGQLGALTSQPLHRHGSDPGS

The assay concerns the target human ether-à-go-go-related gene (hERG) potassium channel (human, UniProt Q12809). Put plainly: primary screen, population patch clamp on CHO cells stably expressing hERG; higher = less effect of the substance.
Turning to `O=C(Nc1nnc(C2CC2)s1)C1=NN(C2CCS(=O)(=O)C2)C(=O)CC1` (stereo not drawn), the “hERG current change (%, negative = inhibition) at 10uM” value is listed as 0.219%.

As for `Cn1c(SCc2ccccc2C#N)nnc1-c1ccncc1`, the “hERG current change (%, negative = inhibition) at 10uM” value is 7.11%.

For `CCN(CC(=O)NCc1ccc(F)cc1)C(=O)COc1ccc2ccccc2c1`, the “hERG current change (%, negative = inhibition) at 10uM” value is on record as -70.5%.

Take `CC(=O)NCCC(Cc1ccccc1)c1ccco1` (stereo not drawn): the “hERG current change (%, negative = inhibition) at 10uM” value is reported as 5.91%.

`CN1C(=O)N(C)c2ccc(Br)c3cccc1c23`: the “hERG current change (%, negative = inhibition) at 10uM” value amounted to 23.5%.

In the case of `O=C1c2ccccc2C(=O)N1CCc1nc(-c2cccnc2)no1`, the “hERG current change (%, negative = inhibition) at 10uM” value is reported as -12.2%.

Consider `CC1CN(CC(O)COc2ccc(C(=O)c3ccccc3)cc2)CC(C)O1` (stereo not drawn), for which the “hERG current change (%, negative = inhibition) at 10uM” value was -63.3%.

For `O=C(c1cccc(C(F)(F)F)c1)C1CCCN(C(=O)CCc2cnccn2)C1` (stereo not drawn), the “hERG current change (%, negative = inhibition) at 10uM” value is reported as -15.6%.

As to `COC(=O)c1ccc(CN2CCCC(CNC(=O)Cc3ccc(OC)cc3)C2)cc1` (stereo not drawn), the “hERG current change (%, negative = inhibition) at 10uM” value stood at -14.7%.

Consider `CCn1c(C(=O)NCc2cccnc2)cc2sc(Cl)cc21`, for which the “hERG current change (%, negative = inhibition) at 10uM” value is -57.2%.

For the compound `CNC(=O)C(C)N1c2cccc3cccc(c23)S1(=O)=O` (stereo not drawn), the “hERG current change (%, negative = inhibition) at 10uM” value is 22.3%.

Turning to `Cc1ccc(-n2c(SCC(=O)N3CCCCC3)nc(O)cc2=O)cc1`, the “hERG current change (%, negative = inhibition) at 10uM” value was 16.1%.

Take `CC(NC(=O)c1ccc([N+](=O)[O-])cc1Cl)C1CC2CCC1C2` (stereo not drawn): the “hERG current change (%, negative = inhibition) at 10uM” value was -58.2%.

In the case of `O=C(CN1C(=O)NC(Cc2ccccc2)C1=O)Nc1ccc(OC(F)(F)F)cc1` (stereo not drawn), the “hERG current change (%, negative = inhibition) at 10uM” value is -13.9%.

Consider `Br.O=C(CN1CCCCC1)c1cccc(Br)c1`, for which the “hERG current change (%, negative = inhibition) at 10uM” value is recorded as 7.58%.

Take `O=C(NCCCN1CCOCC1)c1ccc(CS(=O)(=O)Cc2ccc(Cl)cc2)o1`: the “hERG current change (%, negative = inhibition) at 10uM” value turned out to be 4.4%.

For the compound `CCOC(=O)c1ccc(NC(=S)NCCCN2CCCCC2)cc1`, the “hERG current change (%, negative = inhibition) at 10uM” value is given as -42%.

As for `CC(C)(C)OC(=O)N1CCC[C@H]1c1nnc(SCc2c(Cl)cccc2Cl)o1`, the “hERG current change (%, negative = inhibition) at 10uM” value is -57.5%.

As for `NC(=O)CSc1nc2ccccc2c(=O)n1Cc1ccco1`, the “hERG current change (%, negative = inhibition) at 10uM” value is -36%.

On to `COc1ccc(N2C(=O)c3ccccc3NC23CCC(C)CC3)cc1` (stereo not drawn), for which the “hERG current change (%, negative = inhibition) at 10uM” value is given as 4.35%.

In the case of `CCOC(=O)C1=C(N)Oc2ccc3ccccc3c2C1c1cccnc1` (stereo not drawn), the “hERG current change (%, negative = inhibition) at 10uM” value was determined as 0.98%.

`O=C(c1ccc(-n2cncn2)c([N+](=O)[O-])c1)N1CCN(S(=O)(=O)c2cccc(F)c2)CC1`: the “hERG current change (%, negative = inhibition) at 10uM” value is -71.9%.

`COc1ccc(S(=O)(=O)N2CCCCC2)cc1NC(=O)c1cccs1`: the “hERG current change (%, negative = inhibition) at 10uM” value amounted to 32.3%.

`COc1ccc(S(=O)(=O)N2CCCC2CNC(=O)C(=O)NCc2ccc(C)cc2)cc1` (stereo not drawn): the “hERG current change (%, negative = inhibition) at 10uM” value was -29.6%.

In the case of `CCc1ccc(CNc2ccc3c(c2)ncn3CC)cc1`, the “hERG current change (%, negative = inhibition) at 10uM” value is -19.7%.

On to `CCCOc1ccc(C(=O)N/N=C/c2ccc(-c3ccc(S(=O)(=O)Nc4ncccn4)cc3)o2)cc1`, for which the “hERG current change (%, negative = inhibition) at 10uM” value was -7.38%.

`Cc1ccc(Sc2ccc(CN3CCCCC3)cc2[N+](=O)[O-])cc1`: the “hERG current change (%, negative = inhibition) at 10uM” value is on record as -27.4%.

As for `Cc1[nH]nc(N2CCCCC2)c1[N+](=O)[O-]`, the “hERG current change (%, negative = inhibition) at 10uM” value is on record as -6.37%.

`CCCCC(=O)Nc1cc(C)c2c(=O)oc3ccccc3c2n1`: the “hERG current change (%, negative = inhibition) at 10uM” value is on record as 4.39%.

On to `CCN(CC(=O)NC1CCS(=O)(=O)C1)C(=O)COc1ccccc1-c1ccccc1` (stereo not drawn), for which the “hERG current change (%, negative = inhibition) at 10uM” value is on record as 11.7%.

For `CCCCn1nnnc1SCC(=O)NNC(=O)C1CCCCC1`, the “hERG current change (%, negative = inhibition) at 10uM” value was -1.79%.

In the case of `CCOc1ccc2nc(NC(=O)CSc3nc4cccnc4n3C)sc2c1`, the “hERG current change (%, negative = inhibition) at 10uM” value is listed as 17.4%.

As to `COc1ccc(-n2c(=O)[nH]c3cc(C(=O)NCCc4ccc(OC)c(OC)c4)ccc3c2=O)c(OC)c1`, the “hERG current change (%, negative = inhibition) at 10uM” value is recorded as 18.5%.

As to `CC(C)Oc1ccc(CN2CCCC(CO)(Cc3ccccc3)C2)cc1CO` (stereo not drawn), the “hERG current change (%, negative = inhibition) at 10uM” value is on record as -43.1%.

As to `CCCc1[nH]n(-c2ccc([N+](=O)[O-])cc2)c(=O)c1C=NCCCn1ccnc1`, the “hERG current change (%, negative = inhibition) at 10uM” value is -76.4%.

As for `CCOC(=O)c1oc2ccccc2c1CN1CCN(C(=O)c2ccccc2)CC1`, the “hERG current change (%, negative = inhibition) at 10uM” value is reported as -41.7%.

As to `c1cc2c(cc1Oc1nc(N3CCOCC3)nc(N3CCOCC3)n1)OCO2`, the “hERG current change (%, negative = inhibition) at 10uM” value is given as 3.77%.

For the compound `CCOC(=O)C1=C(COc2ccccc2)NC(=O)NC1c1ccc2ccccc2c1` (stereo not drawn), the “hERG current change (%, negative = inhibition) at 10uM” value is -12.3%.

With `COc1ccc2c(c1OC)C(=O)OC2c1c(O)n(Cc2ccc(F)cc2)c(=O)[nH]c1=O` (stereo not drawn), the “hERG current change (%, negative = inhibition) at 10uM” value is 3.09%.

In the case of `COc1ccc2nc(-c3ccccc3)[nH]c2c1`, the “hERG current change (%, negative = inhibition) at 10uM” value was -1.4%.

As to `CCOC(=O)/C(C#N)=N/Nc1c(S(=O)(=O)Cc2ccco2)csc1C(=O)OC`, the “hERG current change (%, negative = inhibition) at 10uM” value is recorded as 11.4%.

For `CN1CCCN(C(=O)COc2ccc(Br)cc2)CC1`, the “hERG current change (%, negative = inhibition) at 10uM” value came to -17.3%.

As to `CCCc1cc(=O)[nH]c(SC(C)C(=O)Nc2ccc3c(c2)OCCO3)n1` (stereo not drawn), the “hERG current change (%, negative = inhibition) at 10uM” value is on record as -7.38%.

In the case of `CC(C)(C)NC(=O)COc1coc(CN2CCN(C(=O)c3ccco3)CC2)cc1=O`, the “hERG current change (%, negative = inhibition) at 10uM” value was 20.1%.

On to `CCn1c(=O)c(C(=O)NCc2ccccc2)c(O)c2ccccc21`, for which the “hERG current change (%, negative = inhibition) at 10uM” value amounted to 19.1%.

Regarding `Cc1onc(-c2c(F)cccc2Cl)c1C(=O)Nc1cccc2nsnc12`, the “hERG current change (%, negative = inhibition) at 10uM” value worked out at -20.6%.

Turning to `O=C(/C=C/c1ccc([N+](=O)[O-])cc1)NCCc1ccccc1`, the “hERG current change (%, negative = inhibition) at 10uM” value was -14.4%.

Consider `O=C(CS(=O)(=O)c1c[nH]c2ccccc12)NC1CCCCC1`, for which the “hERG current change (%, negative = inhibition) at 10uM” value came to -8.19%.

In the case of `CCc1nc2ccc(C(=O)NCCCN3CCN(c4ccccc4F)CC3)cc2nc1CC`, the “hERG current change (%, negative = inhibition) at 10uM” value is -49.8%.

In the case of `O=C(O)c1cccn2c(=O)c3ccccc3nc12`, the “hERG current change (%, negative = inhibition) at 10uM” value is 13.1%.

In the case of `C=CCn1c(O)c(C(CC)=Nc2ccc3c(c2)CCC3)c(=O)[nH]c1=O`, the “hERG current change (%, negative = inhibition) at 10uM” value is listed as 1.65%.

For the compound `Cc1cc(C)cc(NC(=O)CCn2ccnc2)c1`, the “hERG current change (%, negative = inhibition) at 10uM” value is 3.41%.

In the case of `CCN1CCN(c2nc(-c3cccs3)nc3ccccc23)CC1`, the “hERG current change (%, negative = inhibition) at 10uM” value is on record as -70.8%.

In the case of `CSc1nnc(CNS(=O)(=O)c2ccc(F)cc2)n1C`, the “hERG current change (%, negative = inhibition) at 10uM” value is reported as 19.7%.

As to `CCCc1ccc(OCC(O)CN2CCN(C(=O)OCC)CC2)cc1.Cl` (stereo not drawn), the “hERG current change (%, negative = inhibition) at 10uM” value is given as -52.2%.

For the compound `O=C(NC1CCCCC1)C(c1ccccc1)N1CCOCC1` (stereo not drawn), the “hERG current change (%, negative = inhibition) at 10uM” value is 9.63%.

`COc1ccc(C(=O)NC2CC(C)(C)Cc3c2cnn3-c2ccccc2)c(OC)c1` (stereo not drawn): the “hERG current change (%, negative = inhibition) at 10uM” value is given as -2.5%.

Turning to `Cn1c(Cc2cccc3ccccc23)nnc1SCC(=O)N1CCN(c2cccc(Cl)c2)CC1`, the “hERG current change (%, negative = inhibition) at 10uM” value was -25.7%.

As to `O=S(=O)(c1ccccc1)N(CC(O)CN1CCCC1)c1ccccc1` (stereo not drawn), the “hERG current change (%, negative = inhibition) at 10uM” value is reported as -19%.

For `O=C(NCCCCO)c1ccc2c3c(cccc13)CC2`, the “hERG current change (%, negative = inhibition) at 10uM” value is 7.52%.

With `O=C(NCC(=O)N(CCc1ccccc1)C(C(=O)NC1CCCCC1)c1ccncc1)c1ccco1` (stereo not drawn), the “hERG current change (%, negative = inhibition) at 10uM” value is on record as -54.6%.

As for `O=C(NC1CCCCC1)C(c1cccs1)N(CCCN1CCOCC1)C(=O)c1ccc(-c2ccccc2)[nH]1` (stereo not drawn), the “hERG current change (%, negative = inhibition) at 10uM” value was -66.5%.

Consider `Fc1ccc(CSc2nnc(-c3cnccn3)n2Cc2ccco2)cc1`, for which the “hERG current change (%, negative = inhibition) at 10uM” value was -52.2%.

The values above are taken from article PMC4336329 (PLoS ONE, 2015).
